A selection: hits, their analogues and other compounds. The true share with any hit is near 7.1%.
ELG1 genotox: induces genotoxicity in HEK293T cells with luciferase-tagged ELG1; HEK293T ELG1-luciferase reporter, luminescence, 16 h; Potency, µM (top dose mostly 46 µM), hits mostly activators; 330,000 compounds, 1.3% hits; AID 504466; also: nearly all actives have a fitted effect of over 60% in size
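16 hr compound incubation (37 °C, 5% CO2) of HEK293T cells carrying luciferase-tagged ELG1; luciferase then measured by ONE-Glo luminescence after 30 min at RT.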
ELG1 DNA repair: blocks ELG1-dependent DNA repair in HEK293T cells; HEK293T ELG1-luciferase reporter, luminescence, 16 h; DNA damage induced by 5-fluorouridine; Potency, µM (top dose mostly 46.1 µM), actives largely listed as inhibitors; 330,000 compounds, 2.3% hits; AID 504467; also: nearly all actives have a fitted effect of over 55% in size
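In this reporter screen, reduction of luminescence relative to DMSO vehicle indicated activity. Compounds and 5-fluorouridine were added together to 2,000 cells per well, incubated for 16 hr at 37 °C, then developed with ONE-Glo.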
MCF10A rereplic: DNA re-replication induction in MCF 10a cells. AID 624296. Potency, µM (highest dose often 46.1 µM), most hits filed as activators. MCF 10A DNA re-replication, Hoechst nuclear intensity, 48 h. 350,000 compounds, 2.9% hits; also: nearly all actives have a fitted effect of over 50% in size
SW480 rerep: DNA re-replication induction in SW480 cells; 340,000 compounds, 1.8% hits; AID 624297; SW480 DNA re-replication, Hoechst DNA content imaging, 48 h; Potency, µM (titrated, usually from 46.1 µM), most hits filed as activators; also: nearly all actives have a fitted effect of over 55% in size
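Image-based DNA-content assay: after two days of treatment, nuclei were labelled with the DNA dye Hoechst and imaged, and hits were compounds raising the count of nuclei showing high fluorescence intensity.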
p53 reactivation: restores transcriptional activity of mutant p53. AID 504706. Potency, µM (top dose mostly 92.2 µM), usual class: activators. H1299 p53-A138V BP100-luciferase reporter, luminescence, 24 h. 320,000 compounds, 0.063% hits; also: nearly all actives have a fitted effect of over 45% in size
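H1299 (p53-null), stable ts p53-A138V + BP100-Luc; 1000 cells/well, Opti-MEM/10% FBS; cpd 4 pt, 1:5; 24 h, 37 deg C, 5% CO2; detection reagent 10 min RT; luminescence.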
AT treatment: candidate therapy for ataxia-telangiectasia | F2112 A-T fibroblasts, KAP-1 phosphorylation AlphaLISA; neocarzinostatin DNA damage 30 min before lysis | Potency, µM (series often up to 57.5 µM), usual class: activators | 320,000 compounds, 0.19% hits | AID 485349; also: nearly all actives have a fitted effect of over 45% in size
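hTERT-immortalized A-T patient fibroblasts (F2112), 500 cells/well in OPTI-MEM, 1% FBS, got compounds for 60 min, then NCS for 30 min at 37C. Lysates were then assayed for phospho-KAP-1 by AlphaLISA (anti-pKAP1 donor, anti-KAP1 acceptor beads), 6 hr at 25C.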
Large screens that a line does not name were inactive; ! = not confirmed by another sample. Calls follow the shape of the dose curve; as a rule, active = well fitted curve in the direction sought with a large enough effect; inconclusive = small, poorly fitted or top-dose-only effect, or another doubt; inactive = no such curve, though single readings can be large; an effect the other way counts as inactive or inconclusive.

COc1ccc(S(=O)(=O)N2CCCCCC2)cc1NC(=O)CN(C)Cc1ccc2c(c1)OCO2	ELG1 DNA repair 20.6µM
COc1cccc(S(=O)(=O)NCc2ccc(C(=O)Nc3cccc(Cl)c3)cc2)c1	ELG1 DNA repair 18µM, MCF10A rereplic inconclusive, SW480 rerep inconclusive
Nc1ncnc(NCc2ccccc2)c1[N+](=O)[O-]	ELG1 DNA repair 10.3µM, MCF10A rereplic inconclusive
CCOC(=O)N1CCC(N2C(=O)c3ccccc3C2Nc2ccc3c(C)cc(=O)oc3c2)CC1 (configuration not stated)	ELG1 DNA repair inconclusive, AT treatment 40µM
CCOC(=O)C1=C(O)c2ccccc2C(=O)/C1=C\c1ccc(CC)cc1	MCF10A rereplic 8.2µM, SW480 rerep 6.5µM, AT treatment inconclusive
CC(=O)N1c2ccc(S(=O)(=O)N3CCC(C(=O)Nc4ccc(F)cc4)CC3)cc2CC1C (configuration not stated)	ELG1 DNA repair inconclusive
COc1ccc(C#Cc2c(-c3ccsc3)oc3ccc(N4CCOCC4)cc23)cc1	MCF10A rereplic 16µM (no result: ELG1 genotox, ELG1 DNA repair, p53 reactivation, AT treatment)
Cc1nc(S(=O)(=O)N(C)c2ccccc2)c(C#N)c(C)c1Cl	ELG1 DNA repair 23µM, MCF10A rereplic inconclusive, SW480 rerep 9.2µM
COc1ccc(NC(=O)c2cc3ccccc3cc2O)cc1	ELG1 genotox inconclusive, ELG1 DNA repair inconclusive, MCF10A rereplic 4.6µM, SW480 rerep inconclusive, p53 reactivation inconclusive
Oc1ccc(-c2csc(Nc3ncccn3)n2)c(O)c1	ELG1 genotox 7.3µM, ELG1 DNA repair inconclusive
Oc1cccc(-c2nc3c4c(ncn3n2)-c2ccccc2CC42CCCC2)c1	ELG1 DNA repair 8.2µM, MCF10A rereplic 2.1µM
Cc1ccc(S(=O)(=O)N2CCCC2)cc1[N+](=O)[O-]	none
CN(c1ccc(C(=O)N2CCN(Cc3ccc4c(c3)OCO4)CC2)cc1)S(=O)(=O)c1ccccc1	ELG1 DNA repair 23.1µM
CN(CC(=O)Nc1ccccc1Oc1ccccc1)Cc1ccccc1F	MCF10A rereplic 8.2µM
O=C(CC1C[C@H](C(=O)N2CCOCC2)[C@@]2(CCC3CCCC3)c3[nH]c4ccccc4c3CCN2C1=O)NCCc1ccccn1 (some centres not stated)	SW480 rerep inconclusive
O=C(CSc1ccccc1)Nc1ccc2c(c1)C(=O)NC2=O	none
COc1cccc(/C(C#N)=C/c2c(-c3ccc(Cl)cc3)nc3c(C)cccn23)c1	ELG1 DNA repair 15µM
CSCCOC(=O)c1[nH]c2c(c1C)C(=O)CC(c1ccco1)C2 (configuration not stated)	MCF10A rereplic inconclusive, SW480 rerep 1.3µM
Cc1c([N+](=O)[O-])cc(N2C(=O)C=CC2=O)cc1[N+](=O)[O-]	none (no result: ELG1 genotox, ELG1 DNA repair, p53 reactivation, AT treatment)
O=C(NC1CCCCCC1)c1c2c(nc3ccccc13)CCN(Cc1ccccc1)C2	ELG1 DNA repair inconclusive, MCF10A rereplic inconclusive
COc1ccc(-c2cc(C(=O)Nc3ccc4c(c3)OCO4)no2)cc1	none
CC(Oc1ccc(Cl)cc1Cl)c1nc(-c2ccc(NC(=O)c3cccnc3)cc2)no1 (configuration not stated)	ELG1 DNA repair inconclusive
Cc1ccc(NC(=O)CN2C(=O)NC3(CCCCC3)C2=O)cc1S(=O)(=O)N1CCOCC1	none
CCN(CC(=O)Nc1ccc(OC)cc1)C(=O)c1ccc(N2CCCC2=O)cc1	none
Cc1cc(C)c2c(=N)c3ccccc3n(CCCCCCCCn3c4ccccc4c(=N)c4c(C)cc(C)nc43)c2n1	MCF10A rereplic inconclusive, SW480 rerep 23µM (no result: ELG1 genotox, ELG1 DNA repair, p53 reactivation, AT treatment)
CN(CC(=O)NCc1cccnc1)S(=O)(=O)c1ccc(F)cc1	none
CCC(=O)OC1C(N(C)C)CC(C)O[C@H]1O[C@H]1[C@H](C)[C@@H](O[C@H]2CC(OC)[C@@H](O)C(C)O2)[C@H](C)C(=O)O[C@@H](CC)[C@](C)(O)[C@@H](O)[C@H](C)C(=O)[C@@H](C)C[C@]1(C)O (some centres not stated)	none (no result: ELG1 genotox, ELG1 DNA repair, p53 reactivation, AT treatment)
NC(=O)c1ccccc1NC(=O)/C=C/c1ccccc1	ELG1 genotox inconclusive, ELG1 DNA repair inconclusive, p53 reactivation inconclusive
CC(C)(C)c1ccc(C(=O)NNC(=S)NC(=O)c2cccnc2)cc1	ELG1 DNA repair inconclusive, SW480 rerep 15µM
CCCOc1ccc(-c2c(C(=O)N/N=C/C3CCCCC3)nnn2-c2nonc2N)cc1	none
C/C(=N\Nc1nc(N2CCCCC2)nc(N2CCOCC2)n1)c1ccccc1O	ELG1 DNA repair inconclusive, MCF10A rereplic inconclusive, SW480 rerep 11.6µM
O=C(Cc1c(F)cccc1Cl)Nc1cc(S(=O)(=O)N2CCCCC2)ccc1N1CCOCC1	ELG1 DNA repair 18.3µM
CN(CC1CCCO1)S(=O)(=O)c1ccc(C(=O)N2CCN(c3ccccc3)CC2)cc1 (configuration not stated)	ELG1 DNA repair 23.1µM
CC(C#N)(NC(=O)CN1CCN(S(=O)(=O)c2ccccc2Cl)CC1)C1CC1 (configuration not stated)	none
Cc1ccn2cc(C(=O)Nc3ccc4c(c3)OCCO4)nc2c1	ELG1 genotox 5.8µM, ELG1 DNA repair inconclusive, SW480 rerep inconclusive
Cc1nc2ccccc2cc1C(=O)N(C)Cc1ccccc1	none
CCOC(=O)C1=C(C)NC(C)=C(C(=O)OCC)C1C(=O)OCC(=O)N1CCc2ccccc21	ELG1 genotox 18µM, ELG1 DNA repair inconclusive
CC(=O)Nc1ccc(S(=O)(=O)N2c3ccc(F)cc3CCC2C)cc1 (configuration not stated)	MCF10A rereplic inconclusive, SW480 rerep 18.4µM (no result: ELG1 genotox, ELG1 DNA repair, p53 reactivation, AT treatment)
Cc1ccc2[nH]c3c(c2c1)SC(C)(C)CC3=O	MCF10A rereplic 18µM, SW480 rerep inconclusive
CCCOc1cccc(OCC(=O)Nc2nc3ccccc3[nH]2)c1	none
Cc1cc(C)n(-c2nnc(NCc3ccc(Cl)cc3)nn2)n1	SW480 rerep 11.6µM
O=C1C=C(c2ccccc2)C[C@H](c2cccs2)[C@H]1n1nnc([N+](=O)[O-])n1	ELG1 DNA repair inconclusive, MCF10A rereplic inconclusive, SW480 rerep 2.1µM
O=C(c1ccc2c(c1)[nH]c(=S)n1c3ccccc3nc21)N1CCN(c2ncccn2)CC1	MCF10A rereplic 9.2µM, p53 reactivation inconclusive (no result: AT treatment)
O=C(O)c1cccc(Nc2ccnc(Nc3cccc(C(=O)O)c3)n2)c1	ELG1 genotox inconclusive
O=C(CSc1nnc(NC2CC2)s1)c1ccc[nH]1	ELG1 genotox inconclusive, ELG1 DNA repair inconclusive, p53 reactivation inconclusive
CC(C)c1ccccc1NC(=O)COC(=O)c1c2c(nc3ccccc13)CCN(Cc1ccccc1)C2	ELG1 DNA repair 11.6µM, MCF10A rereplic inconclusive
CCOC(=O)Cc1cc(=O)[nH]n(-c2ccccc2)c1=O	none (no result: ELG1 genotox, ELG1 DNA repair, p53 reactivation, AT treatment)
COC(=O)c1ccc(/C=C/c2c(-c3ccc(OC)cc3)oc3ccc(N4CCOCC4)cc23)cc1	MCF10A rereplic inconclusive, SW480 rerep inconclusive (no result: p53 reactivation)
CCOc1ccc(-n2c(SCC(=O)Nc3ccccc3CC)nc3n[nH]c(C)c3c2=N)cc1	ELG1 DNA repair inconclusive (no result: MCF10A rereplic, SW480 rerep)
COc1cc(Oc2nc(C(F)(F)F)nc3ccccc23)ccc1C=O	none

Screening results (PubChem BioAssay)
